# Several values for one entry are separate records, joined by “and”; a condition that tells them apart may be missing. Identical values can stand only once. Records with an inconclusive call do not appear. A call without a number means that no potency is given here. Activity calls are given as the source filed them. Unless noted, calls come from the whole dose curve; as a rule, active = well fitted curve in the direction sought with a large enough effect in the repeat runs; inconclusive = weak or mixed curves; inactive = no such curve, though single readings can be large; an effect the other way counts as inactive or inconclusive.
# Columns and labels:
# [1] = qHTS assay to identify small molecule antagonists of the estrogen related receptor (ERR) signaling pathway from Tox21 library - cell viability counter screen (AID 1224834); note: nearly all actives have a fitted effect of over 30% in size
# In short: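 Compounds in DMSO were pinned onto ERR cells that had been incubated for 6 h, and the plates were held at 37 C for 17.5 h. CellTiter-Fluor reagent was then added and fluorescence was measured after 30 min.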
# [2] = molecular target: Luciferin 4-monooxygenase (Photinus pyralis) (UniProt P08659); experiment: qHTS assay to identify small molecule inhibitors of firefly luciferase (AID 1224835); note: nearly all actives have a fitted effect of over 25% in size
# In short: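 Biochemical qHTS: compounds run as interplate titrations against purified firefly enzyme, with D-luciferin and ATP each at its KM concentration. Light output recorded by CCD imaging.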
# [3] = qHTS assay to identify small molecule antagonists of the constitutive androstane receptor (CAR) signaling pathway - cell viability counter screen (AID 1224837); note: nearly all actives have a fitted effect of over 45% in size
# In short: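 Cells are seeded, rested 4 hr at 37 C/5% CO2, dosed with compound (15-point series) and 50 nM CITCO, incubated a further 23 hr, and then CellTiter-Fluor reagent is added before fluorescence is read. The line is HepG2 with stable hCAR and CYP2B6-2.2kb.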
# [4] = qHTS assay to identify small molecule antagonists of the estrogen related receptor signaling pathway with the pleiotropic PPARgamma coactivator (PGC) from Tox21 10K library (AID 1224841; call rule not given here; note: actives are mostly falling curves and most rising ones were filed inactive; nearly all actives have a fitted effect of over 50% in size)
# In short: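 Cells stably carrying the PGC/ERR reporter, seeded at 2,000 per well, received pin-transferred compounds 6 h post-plating. Exposure lasted 18 h at 37 C. Signal: One-Glo luminescence.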
# [5] = qHTS assay to identify small molecule agonists of the estrogen related receptor signaling pathway with the pleiotropic PPARgamma coactivator (PGC) from Tox21 10K library (AID 1224842); note: nearly all actives have a fitted effect of over 15% in size
# In short: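 PGC/ERR reporter cell line, 2,000 cells per well, incubated 6 h at 37 C before 23 nL compound in DMSO was added. After 18 h at 37 C, One-Glo luminescence read following 30 min at room temperature.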
# [6] = molecular target: Thyrotropin receptor (Homo sapiens) (UniProt P16473); experiment: qHTS assay to identify small molecule agonists of the thyroid stimulating hormone receptor (TSHR) signaling pathway (AID 1224843; calls by dose curve; note: nearly all actives have a fitted effect of over 45% in size)
# In short: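 Agonist-mode screen: TSHR HEK293 cells received test chemicals for half an hour at room temperature, then HTRF cAMP detection reagents for one hour prior to fluorescence measurement. Each chemical ran as a 15-concentration series, triplicated.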
# [7] = molecular target: Nuclear receptor subfamily 1 group I member 3 (Homo sapiens) (UniProt Q14994); experiment: qHTS assay to identify small molecule agonists of the constitutive androstane receptor (CAR) signaling pathway (AID 1224839); note: nearly all actives have a fitted effect of over 15% in size
# In short: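 Luminescence read-out (ONE-Glo, 30 min, room temperature) from double-stable HepG2-CYP2B6-hCAR cells exposed 24 h to 15-point compound series in presence of 0.75 uM PK11195 final.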
# [8] = qHTS assay to identify small molecule antagonists of the estrogen related receptor signaling pathway with the pleiotropic PPARgamma coactivator (PGC) from Tox21 10K library - cell viability counter screen (AID 1224840; active = well fitted cell-killing curve with a large enough effect in the repeat runs, not every such curve was filed as active; note: nearly all actives have a fitted effect of over 40% in size)
# In short: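 Cell viability is measured by CellTiter-Fluor fluorescence in PGC/ERR cells that receive compounds after a 6-hour attachment period and are then incubated 17.5 hours at 37 C.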
# [9] = qHTS assay to identify small molecule agonists of the constitutive androstane receptor (CAR) signaling pathway - cell viability counter screen (AID 1224836); note: nearly all actives have a fitted effect of over 45% in size
# In short: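 Viability read-out: CellTiter-Fluor fluorescence after 23 h compound exposure at 37 C/5% CO2 in double-stable HepG2-CYP2B6-hCAR cells, with PK11195 present at 0.75 uM final; compounds tested in 15-point titration.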
# [10] = molecular target: Nuclear receptor subfamily 1 group I member 3 (Homo sapiens) (UniProt Q14994); experiment: qHTS assay to identify small molecule antagonists of the constitutive androstane receptor (CAR) signaling pathway (AID 1224838);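 note: HepG2 cells stably expressing hCAR with CYP2B6 luciferase reporter stimulated by CITCO; nearly all actives have a fitted effect of over 40% in size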
# In short: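 Luminescence from a CYP2B6-2.2kb promoter reporter in hCAR-expressing HepG2 cells reflects CAR signaling. Cells received compounds at 15 concentrations and 50 nM CITCO (final), then incubated 24 h at 37 C/5% CO2.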
# Potency is the fitted concentration of half-maximal effect.
# Luciferin 4-monooxygenase (Photinus pyralis), sequence (P08659 whole entry, looked up): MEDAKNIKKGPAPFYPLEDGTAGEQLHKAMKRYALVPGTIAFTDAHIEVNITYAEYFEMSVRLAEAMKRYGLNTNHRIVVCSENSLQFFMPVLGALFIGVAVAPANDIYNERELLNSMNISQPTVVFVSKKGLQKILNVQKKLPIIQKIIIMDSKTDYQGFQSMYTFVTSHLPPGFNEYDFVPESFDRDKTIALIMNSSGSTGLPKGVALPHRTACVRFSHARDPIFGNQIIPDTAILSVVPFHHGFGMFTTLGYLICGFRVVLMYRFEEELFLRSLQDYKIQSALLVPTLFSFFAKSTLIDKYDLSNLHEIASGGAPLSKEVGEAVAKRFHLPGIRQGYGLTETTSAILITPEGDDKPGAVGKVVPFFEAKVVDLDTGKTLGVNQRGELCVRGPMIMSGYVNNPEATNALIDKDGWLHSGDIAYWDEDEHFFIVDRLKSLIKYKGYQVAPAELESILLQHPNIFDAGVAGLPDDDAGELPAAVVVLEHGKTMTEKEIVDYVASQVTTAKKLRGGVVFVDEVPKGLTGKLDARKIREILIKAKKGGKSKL
# Nuclear receptor subfamily 1 group I member 3 (Homo sapiens), sequence (Q14994 whole entry, looked up): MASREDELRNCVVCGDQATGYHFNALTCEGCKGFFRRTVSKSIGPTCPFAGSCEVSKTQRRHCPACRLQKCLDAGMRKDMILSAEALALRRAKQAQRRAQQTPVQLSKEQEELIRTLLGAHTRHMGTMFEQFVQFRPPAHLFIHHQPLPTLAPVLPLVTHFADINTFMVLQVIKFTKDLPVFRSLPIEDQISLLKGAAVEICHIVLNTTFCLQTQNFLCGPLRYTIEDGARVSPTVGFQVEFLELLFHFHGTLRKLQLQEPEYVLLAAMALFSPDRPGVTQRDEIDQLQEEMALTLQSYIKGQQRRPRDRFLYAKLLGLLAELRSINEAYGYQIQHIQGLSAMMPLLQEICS
# Thyrotropin receptor (Homo sapiens), sequence (P16473 whole entry, looked up): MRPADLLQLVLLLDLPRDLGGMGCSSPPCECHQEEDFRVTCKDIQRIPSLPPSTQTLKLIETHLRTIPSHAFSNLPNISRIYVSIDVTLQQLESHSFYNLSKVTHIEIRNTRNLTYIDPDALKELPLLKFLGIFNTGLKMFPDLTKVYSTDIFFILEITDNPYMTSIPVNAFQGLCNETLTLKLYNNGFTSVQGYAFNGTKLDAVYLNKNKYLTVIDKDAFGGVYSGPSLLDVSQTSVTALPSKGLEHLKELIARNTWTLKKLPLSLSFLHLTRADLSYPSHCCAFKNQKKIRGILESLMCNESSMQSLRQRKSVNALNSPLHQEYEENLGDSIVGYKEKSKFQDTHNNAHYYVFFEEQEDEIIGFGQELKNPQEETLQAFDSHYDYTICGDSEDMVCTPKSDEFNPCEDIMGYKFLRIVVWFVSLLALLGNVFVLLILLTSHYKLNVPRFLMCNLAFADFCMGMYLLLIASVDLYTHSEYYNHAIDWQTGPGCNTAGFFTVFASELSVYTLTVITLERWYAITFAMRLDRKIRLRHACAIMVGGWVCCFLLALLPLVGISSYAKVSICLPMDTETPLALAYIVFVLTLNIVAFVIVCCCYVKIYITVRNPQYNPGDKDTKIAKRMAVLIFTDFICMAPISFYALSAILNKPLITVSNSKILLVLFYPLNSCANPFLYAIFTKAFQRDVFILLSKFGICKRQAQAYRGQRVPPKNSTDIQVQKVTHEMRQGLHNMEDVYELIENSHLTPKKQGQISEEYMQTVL
Structure (SMILES),Potency [1],Potency [2],Potency [3],Potency [4],Potency [5],Potency [6],Potency [7],Potency [8],Potency [9],Potency [10]
C[Si](Cn1cncn1)(c1ccc(F)cc1)c1ccc(F)cc1,63.1 µM (active) and 48.6 µM (active),inactive,inactive,39.8 µM (active) and 48.6 µM (active),inactive,inactive,–,–,–,–
C=CCN1C[C@H](C)N([C@H](c2ccc(C(=O)N(CC)CC)cc2)c2cccc(OC)c2)C[C@H]1C,inactive,inactive,–,–,inactive,inactive,inactive,inactive,–,–
CC(=O)NNc1ccccc1,–,–,inactive,inactive,inactive,inactive,inactive,–,inactive,–
CCC(C)Cl (configuration not stated),–,inactive,inactive,–,–,inactive,inactive,inactive,inactive,inactive
CCOC(=O)c1cn2nc(OP(=S)(OCC)OCC)cc2nc1C,–,inactive,inactive,43.3 µM (active),inactive,–,–,–,inactive,–
O=C1CC[C@@]2(O)[C@H]3Cc4ccc(O)c5c4[C@@]2(CCN3CC2CC2)[C@H]1O5,–,inactive,inactive,–,–,inactive,inactive,inactive,inactive,–
COc1ccccc1N1CCNCC1,–,inactive,inactive,–,–,inactive,–,–,inactive,–
CC(C)(C)NCC(O)c1cc(Cl)c(N)c(C(F)(F)F)c1 (configuration not stated),–,inactive,–,inactive,inactive,2.1 nM (active),inactive,–,–,–
C#CC(O)(C=CCl)CC (configuration not stated),–,inactive,inactive,–,–,inactive,–,–,inactive,–
C=CC(C)(CCC=C(C)C)OC(=O)c1ccccc1N (configuration not stated),–,–,inactive,–,–,inactive,inactive,inactive,inactive,inactive
COc1cc(CC(C)N)c(OC)cc1Br (configuration not stated),–,inactive,–,–,inactive,inactive,–,–,inactive,–
CC(C)OC(=O)Cc1ccccc1,–,inactive,inactive,–,–,inactive,–,–,inactive,–
CCCN(CCC)C(=O)Cc1c(-c2ccc(Cl)cc2)nc2ccc(Cl)cn12,–,–,inactive,–,–,inactive,–,inactive,inactive,inactive
CCOP(=O)(O)C(N)=O,–,inactive,inactive,–,–,inactive,–,inactive,inactive,inactive
C=CCOC(=O)C(C)(C)OC(=O)c1cc(-n2c(=O)cc(C(F)(F)F)n(C)c2=O)ccc1Cl,–,inactive,inactive,–,inactive,–,–,inactive,inactive,inactive
CC(C)c1ccc(OP(=O)(Oc2ccc(C(C)C)cc2)Oc2ccc(C(C)C)cc2)cc1,–,inactive,inactive,–,–,13.8 µM (active) and 15.4 µM (active) and 13.7 µM (active),30.9 µM (active) and 27.3 µM (active) and 48.5 µM (active),inactive,inactive,–
OC[P+](CO)(CO)CO,–,inactive,inactive,–,–,inactive,–,–,inactive,inactive
O=C(O)c1cc(Cl)ccc1Cl,–,inactive,inactive,–,–,–,–,inactive,inactive,–
COC1=CC(=O)O[C@@H](/C=C/c2ccc3c(c2)OCO3)C1,–,60.6 µM (active),inactive,18.5 µM (active),inactive,inactive,–,–,inactive,–
O=[N+]([O-])/C=C/c1ccccc1,–,–,30.6 µM (active),inactive,9.85 µM (active) and 13.7 µM (active),inactive,inactive,15.6 µM (active) and 24.3 µM (active),27.8 µM (active) and 24.3 µM (active),–
O=C(NC(=O)c1cc(F)c(F)cc1Cl)Nc1cc(F)ccc1N1CCC(C(=O)O)CC1,–,inactive,inactive,–,–,inactive,–,inactive,inactive,–

Structure (SMILES),Potency [1],Potency [2],Potency [3],Potency [4],Potency [5],Potency [6],Potency [7],Potency [8],Potency [9],Potency [10]
CC(C)(C)CC(C)(C)c1ccc(O)cc1,–,inactive,inactive,–,–,6.86 µM (active) and 13.3 µM (active),–,–,inactive,–
CCCN(CCOc1c(Cl)cc(Cl)cc1Cl)C(=O)n1ccnc1,–,inactive,–,55.6 µM (active) and 27.3 µM (active),inactive,–,54.5 µM (active),–,inactive,–
O=C(N/N=C/c1ccc([N+](=O)[O-])o1)c1cc([N+](=O)[O-])cc([N+](=O)[O-])c1O,–,21.9 µM (active),10.6 µM (active),–,–,inactive,15 µM (active),11.9 µM (active),11.9 µM (active),–
O=S(=O)(Cl)Cl,–,inactive,inactive,–,–,inactive,inactive,inactive,inactive,–
CC(C)(C)N(NC(=O)c1ccc(Cl)cc1)C(=O)c1ccccc1,–,inactive,8.58 µM (active),inactive,inactive,–,inactive,inactive,–,inactive
CCCC[P+](CC)(CCCC)CCCC (tested in a mixture with another compound),–,inactive,inactive,–,–,inactive,–,–,inactive,–
Cc1ccc2c(C)cccc2c1,–,inactive,inactive,–,–,inactive,inactive,inactive,inactive,inactive
CCC(=O)O[C@@H]1C=C2CCC3C(CCC4(C)C3CC[C@@H]4OC(=O)CC)C2CC1 (some centres not stated),–,inactive,inactive,–,–,inactive,–,inactive,inactive,–
CCC1(C2=NCCN2)Cc2ccccc2O1 (configuration not stated),–,inactive,inactive,inactive,inactive,inactive,–,–,inactive,–
CN1C(=O)CN=C(c2ccccc2)c2cc([N+](=O)[O-])ccc21,–,inactive,inactive,–,–,inactive,inactive,inactive,inactive,inactive
O=C(Cl)OCCOCCOC(=O)Cl,–,inactive,inactive,inactive,inactive,inactive,inactive,–,inactive,30.6 µM (active)
Nc1ccccc1C(=O)OCCc1ccccc1,–,897 nM (active) and 796 nM (active),inactive,inactive,1.09 µM (active) and 1.37 µM (active),–,54.7 µM (active) and 27.3 µM (active),–,inactive,inactive
CC(=O)OC(c1ccccc1)C(Cl)(Cl)Cl (configuration not stated),–,inactive,inactive,–,–,inactive,–,inactive,inactive,–
Nc1ccccc1C(=O)OCC(O)CO (configuration not stated),–,inactive,inactive,–,–,inactive,inactive,–,inactive,inactive
COc1ccc(C(=O)c2c(C)n(CCN3CCOCC3)c3ccccc23)cc1,–,inactive,inactive,inactive,inactive,–,–,inactive,inactive,–
C=C(C)C(=O)OCCCCOC(=O)C(=C)C,–,–,inactive,inactive,inactive,inactive,inactive,inactive,inactive,inactive
Cc1nc(N(C)C)nc(OC(=O)N(C)C)c1C,–,inactive,inactive,–,–,inactive,–,inactive,inactive,–
COc1cc(C[C@@H](C)N)c(OC)cc1Br,–,inactive,inactive,31.5 µM (active),inactive,–,–,–,inactive,–
CC(C)C1(C)N=C(c2ncccc2C(=O)O)NC1=O (configuration not stated),–,inactive,inactive,–,–,inactive,inactive,–,inactive,inactive
CN(C)c1ccc(N=O)cc1,–,–,30.7 µM (active) and 27.3 µM (active),inactive,9.72 µM (active) and 8.63 µM (active),–,4.87 µM (active),19.4 µM (active) and 30.6 µM (active),27.4 µM (active) and 43.3 µM (active),–
